# Assay results: PubChem BioAssay AID926 (National Center for Advancing Translational Sciences (NCATS), 2007)
# In all, about 73,000 compounds went through this assay and about 350 (0.48%) were called active. Another 17% or so got no clear call; they are omitted. Calls come from the whole dose curve; as a rule, active = well fitted activation curve with a large enough effect in the main read-out, with a control signal flat (not every such curve was filed as active); inconclusive = small, poorly fitted or top-dose-only effect, or a change in a side signal; inactive = no such curve, though single readings can be large or run the other way; reference of the percent scale not stated here. The list comes from a sample in which actives are over-represented; it also holds similar structures and randomly drawn compounds.
# How the values were obtained:
# [1] = qHTS Assay for Agonists of the Thyroid Stimulating Hormone Receptor; details: HEK293-CNG-TSHR cells, membrane potential dye, cAMP; measured here: parental cells max response
# Summary of the method: (§1)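 HEK 293 cells stably expressing TSHR and a cAMP-gated CNG channel; parental CNG-only cells as counterscreen. Cells preloaded 60 min with membrane potential dye plus 100 uM RO 20-1724, then compound 30 min; fluorescence read at 590 nm.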
# [2] = biological target: Thyrotropin receptor (Homo sapiens) (UniProt P16473); experiment: as above; details: HEK293-CNG-TSHR cells (CNG channel as cAMP sensor), membrane potential dye, cAMP; series mostly up to 57.1 µM
# Summary of the method: as §1
# Potency is the fitted concentration of half-maximal effect.
# Sequence of Thyrotropin receptor (Homo sapiens) (P16473 whole entry, looked up): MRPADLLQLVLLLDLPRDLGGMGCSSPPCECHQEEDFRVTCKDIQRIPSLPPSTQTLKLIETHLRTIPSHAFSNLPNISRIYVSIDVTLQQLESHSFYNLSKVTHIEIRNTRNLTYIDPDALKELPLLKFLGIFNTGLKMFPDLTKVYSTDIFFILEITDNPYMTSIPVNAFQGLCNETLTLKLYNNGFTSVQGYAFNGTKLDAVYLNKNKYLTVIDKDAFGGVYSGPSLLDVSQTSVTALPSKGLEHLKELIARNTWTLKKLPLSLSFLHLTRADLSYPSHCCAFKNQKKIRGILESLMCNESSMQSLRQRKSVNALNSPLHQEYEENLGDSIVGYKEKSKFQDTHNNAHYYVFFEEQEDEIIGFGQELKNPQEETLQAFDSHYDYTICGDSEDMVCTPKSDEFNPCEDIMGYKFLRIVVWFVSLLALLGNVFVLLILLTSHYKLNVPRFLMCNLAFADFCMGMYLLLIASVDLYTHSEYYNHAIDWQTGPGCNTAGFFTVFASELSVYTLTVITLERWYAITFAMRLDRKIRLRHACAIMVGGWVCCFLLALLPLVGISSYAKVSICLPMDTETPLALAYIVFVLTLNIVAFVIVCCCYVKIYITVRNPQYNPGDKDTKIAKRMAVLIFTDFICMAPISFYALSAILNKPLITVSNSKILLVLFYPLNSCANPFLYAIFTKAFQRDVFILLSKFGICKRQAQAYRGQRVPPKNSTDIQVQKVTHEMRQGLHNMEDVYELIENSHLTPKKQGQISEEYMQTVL
SMILES,activation [1] [%],Potency [2],activation [2]
CCOC(=O)c1cnc2sccn2c1=O,5.11,inactive,–
Cn1c(=O)[nH]c(=O)c2c1nc(NCCCn1ccnc1)n2Cc1cccc(Br)c1,20.4,20 µM (active),–
COC(=O)[C@@]1(Cc2ccc(F)cc2)[C@@H]2[C@@H](CC(=O)[C@H]2CC(=O)C(=O)N2CCCC2)CN1C(=O)c1ccccc1,18.8,inactive,–
COc1ccc(/C=C/NC(=O)c2ccc(OC)cc2)cc1,-3.02,–,-7.55% [at 11.4 µM] (inactive)
CCn1c(COc2ccc(OC)cc2)nnc1SCC(=O)Nc1cc(OC)ccc1OC,24.1,inactive,–
O=C(Cn1nnc(-c2ccccc2)n1)NCc1ccc2c(c1)OCO2,12.1,inactive,–
Cn1c(=O)n(C)c2cc(CNc3ccc(N4CCOCC4)c(C(=O)O)c3)ccc21,3.63,inactive,–
Cc1nnc(NC(=O)CCC(=O)N2CCC(C)CC2)s1,5.36,inactive,–
CCc1c(C)sc(NC(=O)OC)c1C(=O)N1CCOCC1,-1.6,inactive,–
c1ccc2c(Nc3ccncc3)nc(-c3ccc4c(c3)OCO4)nc2c1,-4.18,inactive,–
Cc1cc(N=CC2=C(O)CCCC2=O)no1,5.56,inactive,–
Cc1c2c(nc3ccccc13)-c1cccc(=O)n1C2,-3.79,inactive,–
CC(=O)OCC1OC(C#Cc2ccccc2Cl)C=CC1OC(C)=O (stereo not given),-0.512,–,0.546% [at 11.4 µM] (inactive)
CC(C)[C@@H](OCc1ccccc1)[C@H](C)/C=N\OC[C@@H](C)[C@H](OCc1ccccc1)C(C)C,2.03,–,1.85% [at 11.4 µM] (inactive)
Cc1ccc(S(=O)(=O)N2CCCC2CO)cc1 (stereo not given),-3.4,–,-5.75% [at 11.4 µM] (inactive)
COc1ccc2oc(=O)c(C(=O)N3CCCc4ccccc43)cc2c1,-9.12,inactive,–
C1CCC2OC2C1 (stereo not given),21.9,inactive,–
Cc1ccc(C(=O)N2CCN(C3CCCCC3)CC2)s1,-11.9,inactive,–
Cc1cc2nc3c(=O)[nH]c(=O)nc-3n(C[C@H](O)[C@H](O)[C@H](O)CO)c2cc1C,35.7,inactive,–
O=C(c1cccs1)N1CCN(Cc2ccc3c(c2)OCO3)CC1,-2.72,inactive,–
COC(=O)[C@@]1(Cc2ccc(F)cc2)[C@H]2c3cc(C(=O)N4CCCC4)n(C[C@H](O)CO)c3C[C@H]2CN1C(=O)c1ccccc1,12.9,inactive,–
CC1CCCCN1CCCNC(=O)c1ccc(-n2c(=O)c(=O)[nH]c3ccccc32)cc1 (stereo not given),-4.46,inactive,–
C[C@H]1CC[C@H](C(=O)O)N[C@@H]1c1ccc(C#Cc2ccccc2)cc1,0.689,–,0.128% [at 11.4 µM] (inactive)
Nc1nonc1C(=O)NCCc1ccccc1,-2.18,inactive,–
COc1ccc(-c2n[nH]c(C)c2-c2ccc(OC)c(OC)c2)c(O)c1,11.3,5.01 µM (active),–
COc1ccc(-c2nnn(Cc3nc(N)nc(N4CCCCC4)n3)n2)cc1,22,31.6 µM (active),–
Fc1ccc(-c2nnc3sc(-c4ccc5c(c4)OCO5)nn23)cc1,23.4,inactive,–
CCCC[C@@H]1C[C@H]1C(NC(=O)c1ccc(-c2ccccc2)cc1)c1ccc(-c2ccccc2)cc1 (stereo not given in full),1.42,inactive,–

SMILES,activation [1] [%],Potency [2],activation [2]
Cc1cccc(C(=O)O)c1[N+](=O)[O-],15,inactive,–
CCC(C)n1[nH]c(=O)c2c(C)cc(C)nc21 (stereo not given),14.5,inactive,–
Cc1cc(NS(=O)(=O)c2ccccc2)no1,1.38,inactive,–
C[C@@H]1O[C@@H](O[C@@H]2[C@@H](O)[C@H](OCCc3ccc(O)c(O)c3)O[C@H](CO[C@@H]3O[C@H](CO)[C@@H](O)[C@H](O)[C@H]3O)[C@H]2OC(=O)/C=C/c2ccc(O)c(O)c2)[C@H](O)[C@H](O)[C@H]1O,23.7,inactive,–
O=C(Nc1ncccn1)c1cccs1,2.1,inactive,–
Cc1ccc(C(=O)CS(C)(=O)=O)cc1,1.73,inactive,–
CCCCCCn1c(SCC(=O)c2ccccc2)nc2c1c(=O)[nH]c(=O)n2C,-2.08,–,3.88% [at 11.4 µM] (inactive)
O=C(O)CCC(=O)N(Cc1cccs1)Cc1cccs1,4.58,inactive,–
CC(=O)OCC(=O)[C@@]1(O)CC[C@@H]2[C@H]3CCC4=CC(=O)C=C[C@]4(C)[C@]3(F)[C@@H](O)C[C@@]21C,-1.34,inactive,–
Cc1cccc(C(=O)O)c1,12.6,inactive,–
CCc1ccccc1NC(=O)c1cccs1,-1.56,inactive,–
CC(=O)OCC1OC(C#CCCCc2ccccc2)C=CC1OC(C)=O (stereo not given),-0.905,–,0.607% [at 11.4 µM] (inactive)
Cc1nc2cnc(N3CCNCC3)nc2n(CCc2ccccc2)c1=O,9.57,inactive,–
O=C(Cc1nn[nH]n1)NCCC1=CCCCC1,15.8,inactive,–
c1ccc(Nc2n[nH]nc2-c2ccccc2)cc1,-0.853,inactive,–
CCN(CC)CCCCn1c(-c2ccccc2)nc2c(N3CCOCC3)nc(C)nc21,25,inactive,–
Cc1ccc(CCn2c3c(c4ccccc42)CN(C)CC3)cn1,19.4,inactive,–
CCOc1ccc(-c2nnn(CC(=O)N3CCN(c4ccc(OC)cc4)CC3)n2)cc1OCC,-8.4,inactive,–
C[C@@H](c1ccccc1)N1C(=O)[C@H]2[C@H]3[C@H](O)[C@H](O)C/C(=N/OC[C@@H](O)COCc4ccco4)[C@@H]3CC[C@@H]2C1=O,5.7,–,-3.6% [at 11.4 µM] (inactive)
COc1ccc(OC)c(NC(=O)CC(Cc2ccccc2OC)C(=O)O)c1 (stereo not given),9.66,inactive,–
CO/N=C\[C@@H](C)[C@H](OCc1ccccc1)C(C)C,-0.643,–,16.8% [at 11.4 µM] (inactive)
CCn1cc(NC(=O)Nc2ccc(OC)c(OC)c2)c(C(N)=O)n1,0.163,inactive,–
COc1ccc(-c2nc(-c3ccccc3)no2)c(OC)c1,7.25,inactive,–
CCc1ccccc1N(CC(=O)NCCSCc1ccco1)S(C)(=O)=O,6.61,–,16.8% [at 11.4 µM] (inactive)
COC(=O)c1cn(-c2ccccc2)nc1-c1cccnc1,9.42,inactive,–
CCc1ccc(-c2nnn(Cc3nn[nH]n3)n2)cc1,16,inactive,–
CCCCCCN(C(=O)CCCCCN1C(=O)NC(c2ccc(C(F)(F)F)cc2)C(C(=O)OCc2ccccc2)=C1C)C(C(=O)NCCCC)c1ccc(OCC(=O)OC)c(C(=O)OC)c1 (stereo not given),18.9,inactive,–
